Assay results published in ChEMBL document CHEMBL3433997, “St. Jude Leishmania screening dataset” (2016).

Key:
Type in all cases: functional
[1] = target: Solute carrier family 2, facilitated glucose transporter member 1 (Homo sapiens) (UniProt P11166); test: ST_JUDE_LEISH: Cytotoxicity at 2uM final concentration against transgenic Leishmania Mexicana promastigotes LmGLUT1 that are glucose transport deficient and complemented with the human glucose transporter GLUT1. Activity is measured by DNA content using SYBR green in vitro
Solute carrier family 2, facilitated glucose transporter member 1 (Homo sapiens), sequence (P11166 whole entry): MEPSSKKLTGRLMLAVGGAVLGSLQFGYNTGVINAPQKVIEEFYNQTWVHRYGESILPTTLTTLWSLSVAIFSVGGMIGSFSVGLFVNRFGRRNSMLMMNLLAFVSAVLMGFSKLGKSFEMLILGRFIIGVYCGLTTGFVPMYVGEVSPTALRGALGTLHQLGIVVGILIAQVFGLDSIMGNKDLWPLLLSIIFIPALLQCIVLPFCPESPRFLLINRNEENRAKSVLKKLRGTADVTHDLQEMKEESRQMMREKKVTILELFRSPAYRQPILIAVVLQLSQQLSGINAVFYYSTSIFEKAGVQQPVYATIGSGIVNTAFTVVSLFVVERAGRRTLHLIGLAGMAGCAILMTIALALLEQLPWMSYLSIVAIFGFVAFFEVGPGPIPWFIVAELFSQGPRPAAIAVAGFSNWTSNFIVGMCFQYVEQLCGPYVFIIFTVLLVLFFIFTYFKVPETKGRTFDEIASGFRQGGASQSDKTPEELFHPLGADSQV

[2] = target: Hexose transporter 1 (Plasmodium falciparum) (UniProt O97467); test: ST_JUDE_LEISH: Cytotoxicity at 2uM final concentration against transgenic Leishmania Mexicana promastigotes LmPfHT that are glucose transport deficient and complemented with the Plasmodium falciparum hexose transporter. Activity is measured by DNA content using SYBR green in vitro
[3] = target: Glucose transporter (Leishmania mexicana) (UniProt O61059); test: ST_JUDE_LEISH: Cytotoxicity at 2uM final concentration against transgenic Leishmania Mexicana promastigotes LmGT2 that are glucose transport deficient and complemented with the L. Mexicana glucose transporter 2. Activity is measured by DNA content using SYBR green in vitro

SMILES	inhibition [1] [%]	inhibition [2] [%]	inhibition [3] [%]
CCC[C@@H]([C@@H](CC(C)C)C(=O)N[C@@H](CCCCNC(=O)c1cccc(OC)c1)C(=O)Nc1nccs1)N(O)C=O	8.94	10.2	5.1
Cc1nn(-c2ccccc2)c2c1C(c1ccc(C(C)C)cc1)N1C(=N2)N(Cc2ccccc2)c2ccccc21 (stereo unspecified)	4.28	2.86	1.85
CC(=O)Oc1c(C2CCN(CCCCNC(=O)c3ccc(NC(=O)c4ccc(Cl)cc4)cc3)CC2)ccc2c1CCCC2	4.86	6.32	3.9
CSc1ccc(C=CC(=O)NC(=O)c2ccccc2O)cc1	1.32	2.44	1.41
O=C(Nc1cccc(-c2ccc(-c3nc4ccccc4[nH]3)cc2)c1)Nc1ccc(F)c(F)c1F	-2.14	1.23	2.03
CS(=O)(=O)N(CC(O)Cn1c2ccc(Cl)cc2c2cc(Cl)ccc21)c1ccccc1 (stereo unspecified)	0.79	1.45	2.64
CN(C)c1c(CNCCCCCCNCc2ccc3ccccc3c2N(C)C)ccc2ccccc12	8.79	8.66	7.38
CCN(CC)CCNc1ccnc2ccc3ccccc3c12	1.6	6.78	2.97
CN(C)C(CNC(=O)c1cc(-c2ccncc2)c(-c2ccc(Cl)c(O)c2)o1)c1ccccc1 (stereo unspecified)	1.95	1.6	8.87
O=C(Nc1ccc(OC2CCN(Cc3ccc(F)cc3)C2)c(Cl)c1)c1cccs1 (stereo unspecified)	2.66	2.25	0.55
Cc1ccc(C)c(NC(=O)NCCNc2ccnc(Nc3ccc(F)cc3)n2)c1	17	13.1	6.47
COc1cccc(NC(=O)[C@H](C(C)C)n2c(=O)[nH]c3ccccc3c2=O)c1	1.34	0.97	5.04
CC(C)c1ccc(N(CC(=O)N/N=C/c2ccc(C(F)(F)F)cc2)S(=O)(=O)c2ccc(C(F)(F)F)cc2)cc1	4.88	2.56	3.25
CCOc1c(CCNCCCCNCCc2ccc3ccccc3c2OCC)ccc2ccccc12	111	112	111
COc1ccc2nc(-c3cc(-c4ccc(NC(=O)C(C)C)cc4)cnc3N)[nH]c2c1	20.8	40.7	12.9
COc1ccc(-c2ccc(NC(=O)c3ccc(C#N)cc3)cc2)cc1CN(C)CCO	2.76	0.56	1.59
CCOc1ccccc1C(=O)Nc1cccc(-c2nc3ncccn3c2C)c1	2.41	-0.3	-0.34
Fc1ccccc1-c1cc(Nc2ccncc2)nc(-c2cccnc2)n1	0.54	1.28	-6.71
Cc1c(-c2ccc(C(=O)NC3CC(C)(C)NC(C)(C)C3)cc2)[nH]c2cc(Cl)c(Cl)cc12	10.9	8.08	13.8
O=S(=O)(NCCN1CCCC1)c1ccc(-c2ccc(CNC3Cc4ccccc4C3)cc2)cc1	2.13	0.85	-2.78
C=CCOc1cc(Cc2cnc(N)nc2N)cc(OC)c1OC	1.5	-3.15	-1.97
COc1cc2c(cc1OC)CC(NCc1ccc(-c3ccc4nc[nH]c4c3)cc1)C2	5.26	5.44	4.38
O=C(Nc1ccc(F)cc1)N1CCCN(c2ccnc3cc(Cl)ccc23)CC1	0.02	0.34	1.11
CC(C)C1=NC(=O)c2cc([N+](=O)[O-])ccc2CN1	1.78	1.79	2.11

SMILES	inhibition [1] [%]	inhibition [2] [%]	inhibition [3] [%]
CC(=O)Nc1ccc(C(=O)Nc2cccc(-c3ccc(-c4nc5cc(C(F)(F)F)ccc5[nH]4)s3)c2)cn1	3.05	3.45	4.26
COc1ccc2ccccc2c1C=NN=c1cc[nH]c2ccc(F)cc12	3.72	2.24	7.98
CCN(CC)/C(=N\C(=N)NCCCCCCNC(=N)/N=C(\Nc1ccc(Cl)cc1)N(CC)CC)Nc1ccc(Cl)cc1	0.25	-0.21	-0.92
O=C1CCCC1Sc1nc2ccccc2c(=O)n1-c1ccc(Cl)c(Cl)c1 (stereo unspecified)	2.33	1.97	-1.42
CC(CN(C)C)C(=O)Nc1ccc(-c2ccc(-c3nc4ccccc4[nH]3)cc2)cc1 (stereo unspecified)	3.03	3.01	5.36
c1cncc(CN2CCN(Cc3ccc(-c4ccc(-c5nc6ccccc6[nH]5)s4)cc3)CC2)c1	12.2	7.69	1.44
CCOc1ccc(Cc2c(C)nc3nc(N)nc(N)c3c2C)cc1	29.1	41.5	26
c1csc(-c2nc(NCC3CCCO3)ncc2-c2ccsc2)n1 (stereo unspecified)	1.71	2.71	3.35
CN(C)Cc1ccc(-c2cccc(NC(=O)c3cccc(Cl)c3)c2)cc1	2.44	1.66	1.39
COc1cc2c(cc1OC)CN(c1cc(N)c3cc(OC)c(OC)cc3n1)CC2	1.34	0.25	-1.39
CSc1ccc(NC(=O)Nc2cc(C)nc3ccccc23)cc1Br	-2.43	0.36	0.36
COc1cc(C(F)(F)F)cc2[nH]c(CNCCCNc3nc4ccccc4[nH]3)cc12	4.4	6.5	5.01
O=C(N[C@H]1CCN(Cc2ccc(OCCCN3CCCCC3)cc2)C1)c1ccc(Cl)c(Cl)c1	2.14	3.98	3.42
COc1ccc(-c2ccccc2OCCCNc2nc(NCCc3ccc(O)cc3)nc(N3CCNCC3)n2)cc1	1.12	3.49	2.75
CN(C)c1ccc(CN2CCC(CNC(=O)c3cc(-c4ccccc4Cl)cs3)C2)cc1 (stereo unspecified)	0.57	-3.68	0.7
FC(F)(F)c1ccc2[nH]c(-c3ccc(-c4cccc(CNCc5ccccc5)c4)cc3)nc2c1	7.1	4.87	7.33
CCOc1cc(C)ccc1N1CCN(CCCCNC(=O)c2ccc(NC(=O)c3ccc(Cl)cc3)cc2)CC1	0.02	-2.19	-0.2
Cc1cccc2nc(-c3cccc(-c4ccc(NC(=O)CCc5c[nH]cn5)cc4)c3)[nH]c12	7.76	9.49	8.27
COc1ccc2nccc([C@@H](O)CN3CCC(NCc4cc5oc(=O)[nH]c5cc4Cl)CC3)c2c1	-1.1	-1.56	-0.82
COc1ccc(NC(=O)CCNc2cc(C)nc(NCCOc3ccccc3)n2)cc1	2.22	2.64	1.92
Cc1ccc(Nc2cc(C)nn2-c2nc(C)cc(O)n2)cc1	75.4	73.6	67.6
CC1CCN(C(=O)CSc2nc(-c3ccc(C(C)C)cc3)no2)CC1	7.2	9.21	6.14
COc1ccc(NC(=O)/C=C/c2ccccc2Cl)cc1OCCN1CCC(Cc2cc3ccccc3[nH]2)CC1	3.32	1.85	-2.57
Fc1ccc2[nH]cc(CCNCc3ccc(-c4cccc(-c5nc6ccccc6[nH]5)c4)cc3)c2c1	4.9	4.54	3.56

SMILES	inhibition [1] [%]	inhibition [2] [%]	inhibition [3] [%]
CS(=O)(=O)c1ccc(CCNCc2ccc(-c3ccc(CNC4Cc5ccccc5C4)cc3)nc2)cc1	-0.55	-0.45	2.3
Nc1nccc2ccc(Oc3ccncc3)cc12	2.47	3.29	4.2
COc1ccc2nccc([C@@H](O)CN3CCC(NCc4nc5c(cc4Cl)OCC(=O)N5)C(F)C3)c2c1 (stereo partly specified)	1.37	0.56	0.2
COc1ccc(NC(=O)/C=C/c2ccccc2Cl)cc1OCCN1CCC(c2nc3ccccc3[nH]2)CC1	3.22	1.68	2.78
CCCC(C)NC(=O)[C@H](CC1CCCCC1)NC(=O)c1ccc(O)c(-c2ccc(OC)cc2)c1 (stereo partly specified)	2.7	0.19	2.85
COc1ccc(C2NCCc3c2[nH]c2ccccc32)cc1CN1CCN(c2ccc(F)cc2)CC1 (stereo unspecified)	3.17	0.27	0.15
CS(=O)(=O)c1ccc(CNCc2cccc(-c3cccc(-c4nc5cc(F)ccc5[nH]4)c3)c2)cc1	2.4	0.6	-2.93
COc1cccc(C(O)CNc2ccnc(Nc3cccc(-c4csc(C)n4)c3)n2)c1 (stereo unspecified)	1.26	-0.04	1.05
Cc1nc(N)nc(N)c1OCc1ccc(Cl)c(Cl)c1	0.66	1.73	2.48
N#Cc1cc(C(=O)Nc2ccccc2)c(N)nc1SCC(=O)NC(c1ccccc1)c1cccs1 (stereo unspecified)	4.19	1.36	4.48
COc1ccc2nccc([C@@H](O)CN3CCC(CO)(NCc4cc5ccccc5o4)CC3)c2c1	7.99	13.3	1.76
CN(C)CCCOc1ccc(CNCC(C)(C)c2nc(-c3ccc(Cl)c(O)c3)c(-c3ccncc3)[nH]2)cc1	3.39	1.89	2.83
COc1cc2nc(N3CCC(CNC(=O)c4ccc(-c5ccc(C#N)cc5)cc4)CC3)nc(N)c2cc1OC	1.64	1.87	1.74
CCNC(=O)Nc1ccc(-c2ccc(-c3nc4cccc(C)c4[nH]3)s2)cc1	11.7	8.87	7.95
CCn1ccc2c(N3CCCCS3(=O)=O)cc(C(=O)N[C@@H](Cc3ccccc3)[C@H](O)CNC(C)(C)CCCC(C)C)cc21	2.17	1.95	5.14
CCNc1cc(C(=O)N[C@@H](Cc2ccccc2)[C@H](O)CNC(C)CCCC(C)C)cc(N2CCCS2(=O)=O)c1 (stereo partly specified)	2.83	1.89	2.08
CCn1c(C)c(C)c2cc(C(=O)Nc3ccon3)ccc21	1.66	1.02	0.74
COc1ccc(-c2nc(NC(=O)CS(=O)(=O)c3ccc(C)cc3)sc2C)cc1	8.39	6.4	0.17
COc1ccc(-c2cccc(NC(=O)c3cccc(C#N)c3)c2)cc1CN1CCC(O)CC1	3.79	3.97	4.2
Clc1cccc(CNc2nc(NCCc3c[nH]cn3)nc(NC3CCCCC3)n2)c1	3.76	3.97	2.21
O=C(NCCCCN1CCC(c2nc3ccccc3s2)CC1)c1cc2ccccc2[nH]1	3.02	0.13	-1.01
CN(C)C(CNC(=O)c1cc(-c2ccncc2)c(-c2ccc(NC(=O)Nc3ccccc3)cc2)o1)c1ccccc1 (stereo unspecified)	-0.56	-0.15	-0.82
O=C(Nc1ccnc2ccccc12)NC1CCN(CCc2ccccc2)CC1	12.1	10.9	7.91
COC(=O)c1cccc(OCCNC2CCN(C[C@H](O)c3ccnc4ccc(OC)cc34)CC2)c1	0.73	-0.34	0.25
